In PubChem BioAssay (EPA / NIEHS):
Activity calls are given as the source filed them. The calls were made as follows: active = hit-call score of the fitted dose curve at least 0.9, where 1 is the maximum; inactive = score below 0.9.

Experiments:
Conditions in all cases: mRNA level, 48 h; actives raise or lower the signal
[1] = read-out: Glutamate-cysteine ligase catalytic (GCLC), GCLC (gene 2729); assay: LTEA_HepaRG_GCLC: Life Technologies and Expression Analysis (LTEA) Assay for Glutamate-cysteine ligase catalytic (GCLC) using HepaRG (AID 2283498)
Procedure, shortened: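 Read-out is GCLC transcript level by Fluidigm-based TaqMan qRT-PCR, normalized to three housekeeping genes and fitted in both directions relative to 0.5% DMSO. Human HepaRG cells received chemicals for 48 h, up to 100 uM.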

[2] = read-out: growth arrest and DNA damage 45 (GADD45G), GADD45G (gene 10912); assay: LTEA_HepaRG_GADD45G: Life Technologies and Expression Analysis (LTEA) Assay for growth arrest and DNA damage 45 (GADD45G) using HepaRG (AID 2283499)
Procedure, shortened: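 Differentiated human HepaRG cells, 48 h post-plating, exposed 48 h in serum-free induction medium to 8 half-log concentrations (top 100 uM, 0.5% DMSO) in duplicate. GADD45G mRNA measured by Fluidigm TaqMan qRT-PCR, normalized to ACTB, GAPDH, POLR2A; bidirectional fit versus DMSO.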

[3] = read-out: Glutamate-cysteine ligase regulatory (GCLM), GCLM (gene 2730); assay: LTEA_HepaRG_GCLM: Life Technologies and Expression Analysis (LTEA) Assay for Glutamate-cysteine ligase regulatory (GCLM) using HepaRG (AID 2283500)
Procedure, shortened: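 Differentiated human HepaRG cells exposed 48 h in serum-free induction medium to 8-point half-log concentrations (top 100 uM, 0.5% DMSO), in duplicate. GCLM mRNA quantified by qRT-PCR, normalized to ACTB, GAPDH, POLR2A; bidirectional fitting versus DMSO.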

[4] = read-out: 3-Hydroxy-3-Methylglutaryl-CoA Synthase 2 (HMGCS2), HMGCS2 (gene 3158); assay: LTEA_HepaRG_HMGCS2: Life Technologies and Expression Analysis (LTEA) Assay for 3-Hydroxy-3-Methylglutaryl-CoA Synthase 2 (HMGCS2) using HepaRG (AID 2283504)
Procedure, shortened: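 Human HepaRG cells in serum-free induction medium were exposed in duplicate for 48 h to 8-point half-log series from 100 uM top in 0.5% DMSO. HMGCS2 mRNA measured by TaqMan qRT-PCR, normalised to ACTB, GAPDH, POLR2A; bidirectional fit versus DMSO.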

HGF (gene 3082) = assay: LTEA_HepaRG_HGF: Life Technologies and Expression Analysis (LTEA) Assay for Hepatocyte Growth Facto (HGF) using HepaRG (AID 2283505)
Procedure, shortened: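 Differentiated HepaRG cells in serum-free induction medium exposed 48 h in duplicate, 8 half-log concentrations from 100 uM in 0.5% DMSO. HGF mRNA by qRT-PCR, normalised to ACTB, GAPDH, POLR2A; bidirectional fitting.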

[5] = read-out: Insulin Like Growth Factor 1 (IGF1), IGF1 (gene 3479); assay: LTEA_HepaRG_IGF1: Life Technologies and Expression Analysis (LTEA) Assay for Insulin Like Growth Factor 1 (IGF1) using HepaRG (AID 2283506)
Procedure, shortened: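 Differentiated human HepaRG cells were dosed for 48 h in serum-free induction medium with 0.5% DMSO, eight half-log concentrations up to 100 uM, in duplicate. IGF1 mRNA was quantified by qRT-PCR normalized to ACTB, GAPDH, POLR2A; bidirectional fitting versus DMSO.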

[6] = read-out: Intercellular Adhesion Molecule 1 (ICAM1), ICAM1 (gene 3383); assay: LTEA_HepaRG_ICAM1: Life Technologies and Expression Analysis (LTEA) Assay for Intercellular Adhesion Molecule 1 (ICAM1) using HepaRG (AID 2283507)
Procedure, shortened: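 Differentiated human HepaRG cells in serum-free induction medium exposed 48 h in duplicate to 8 half-log concentrations (top 100 uM, 0.5% DMSO). ICAM1 mRNA quantified by TaqMan qRT-PCR, normalized to ACTB, GAPDH and POLR2A; bidirectional fitting versus DMSO.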

[7] = read-out: Insulin-like growth factor-binding protein 1 (IGFBP1), IGFBP1 (gene 3484); assay: LTEA_HepaRG_IGFBP1: Life Technologies and Expression Analysis (LTEA) Assay for Insulin-like growth factor-binding protein 1 (IGFBP1) using HepaRG (AID 2283508)
Procedure, shortened: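 HepaRG cells, plated 48 h then switched to serum-free induction medium, exposed in duplicate for 48 h to 8-point half-log series from 100 uM in 0.5% DMSO. mRNA measured by qRT-PCR, normalized to ACTB/GAPDH/POLR2A; bidirectional fit versus DMSO.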

[8] = read-out: Interleukin 6 Receptor (IL6R), IL6R (gene 3570); assay: LTEA_HepaRG_IL6R: Life Technologies and Expression Analysis (LTEA) Assay for Interleukin 6 Receptor (IL6R) using HepaRG (AID 2283510)
Procedure, shortened: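 Differentiated human HepaRG cells, plated 48 h then switched to serum-free induction medium, were dosed in duplicate for 48 h at eight half-log concentrations up to 100 uM in 0.5% DMSO. IL6R mRNA quantified by qRT-PCR, normalized to ACTB/GAPDH/POLR2A; bidirectional fit versus DMSO.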

[9] = read-out: Potassium channel subfamily K member 1 (KCNK1), KCNK1 (gene 3775); assay: LTEA_HepaRG_KCNK1: Life Technologies and Expression Analysis (LTEA) Assay for Potassium channel subfamily K member 1 (KCNK1) using HepaRG (AID 2283511)
Procedure, shortened: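 Gain or loss of KCNK1 mRNA is the read-out, quantified by qRT-PCR against three housekeeping genes after 48 h chemical treatment of human HepaRG liver cells. Concentrations ran from 100 uM downward in half-log steps, vehicle 0.5% DMSO.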

[10] = read-out: Keratin 19 (KRT19), KRT19 (gene 3880); assay: LTEA_HepaRG_KRT19: Life Technologies and Expression Analysis (LTEA) Assay for Keratin 19 (KRT19) using HepaRG (AID 2283512)
Procedure, shortened: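 Differentiated HepaRG cells in serum-free induction medium, exposed 48 h in duplicate to 8 half-log concentrations up to 100 uM in 0.5% DMSO. KRT19 mRNA by qRT-PCR, normalized to ACTB, GAPDH, POLR2A; bidirectional fit vs DMSO.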

[11] = read-out: JUN Transcription Factor, JUN (gene 3725); assay: LTEA_HepaRG_JUN: Life Technologies and Expression Analysis (LTEA) Assay for JUN Transcription Factor using HepaRG (AID 2283513)
Procedure, shortened: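 Differentiated HepaRG cells were exposed to chemicals for 48 h in serum-free induction medium, 8 concentrations from 100 uM in half-log steps, 0.5% DMSO vehicle, in duplicate. JUN mRNA was quantified by TaqMan qRT-PCR, normalized to ACTB, GAPDH, POLR2A.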

[12] = read-out: Lipase C (LIPC), LIPC (gene 3990); assay: LTEA_HepaRG_LIPC: Life Technologies and Expression Analysis (LTEA) Assay for Lipase C (LIPC) using HepaRG (AID 2283514)
Procedure, shortened: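 Read-out is LIPC transcript level by TaqMan qRT-PCR, normalized to three housekeeping genes, after 48 h chemical treatment of human HepaRG liver cells. Curves span eight concentrations topping at 100 uM; activity in either direction scored relative to 0.5% DMSO.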

[13] = read-out: MicroRNA 122 (MIR122), gene 406906; assay: LTEA_HepaRG_MIR122: Life Technologies and Expression Analysis (LTEA) Assay for MicroRNA 122 (MIR122) using HepaRG (AID 2283516); also: the transcript read is the microRNA miR-122
Procedure, shortened: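 Differentiated human HepaRG cells were exposed 48 h in serum-free induction medium to eight half-log concentrations (top 100 uM, 0.5% DMSO). Transcript level was measured by TaqMan qRT-PCR, normalized to ACTB, GAPDH and POLR2A, and fitted bidirectionally versus DMSO.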

[14] = read-out: matrix metalloproteinase-10 (MMP10), MMP10 (gene 4319); assay: LTEA_HepaRG_MMP10: Life Technologies and Expression Analysis (LTEA) Assay for matrix metalloproteinase-10 (MMP10) using HepaRG (AID 2283517)
Procedure, shortened: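 Gain or loss of MMP10 mRNA is fitted relative to the 0.5% DMSO vehicle. The human hepatic line HepaRG receives a 48-hour serum-free exposure, in duplicate, with a maximum concentration of 100 uM.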

[15] = read-out: Heat shock 70 kDa protein 1 (HSPA1A), gene 3303; assay: LTEA_HepaRG_HSPA1A: Life Technologies and Expression Analysis (LTEA) Assay for Heat shock 70 kDa protein 1 (HSPA1A) using HepaRG (AID 2283502)
Procedure, shortened: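 Differentiated human HepaRG cells in serum-free induction medium were exposed in duplicate for 48 h to eight concentrations (top 100 uM, half-log steps, 0.5% DMSO). HSPA1A mRNA was quantified by qRT-PCR, normalized to ACTB, GAPDH and POLR2A, and fitted bidirectionally against DMSO.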

[16] = read-out: Lipoprotein lipase (LPL), LPL (gene 4023); assay: LTEA_HepaRG_LPL: Life Technologies and Expression Analysis (LTEA) Assay for Lipoprotein lipase (LPL) using HepaRG (AID 2283515)
Procedure, shortened: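 Read-out is LPL transcript level by qRT-PCR, normalized to three housekeeping genes and fitted bidirectionally against the DMSO control. Human HepaRG cells received chemicals for 48 h at up to 100 uM.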

[17] = read-out: Hypoxia-inducible factor 1-alpha (Homo sapiens) (UniProt Q16665); assay: LTEA_HepaRG_HIF1A: Life Technologies and Expression Analysis (LTEA) Assay for Hypoxia-inducible factor 1 (HIF1A) Trancription factor using HepaRG (AID 2283503)
Procedure, shortened: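 HepaRG, 48 h exposure, 8-pt half-log series from 100 uM, 0.5% DMSO vehicle, duplicates. Readout: HIF1A transcript by qRT-PCR (Fluidigm array), housekeeping-normalised. Bidirectional curve fit vs DMSO baseline.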

Measured: AC50

Hypoxia-inducible factor 1-alpha (Homo sapiens), sequence (Q16665 whole entry, looked up): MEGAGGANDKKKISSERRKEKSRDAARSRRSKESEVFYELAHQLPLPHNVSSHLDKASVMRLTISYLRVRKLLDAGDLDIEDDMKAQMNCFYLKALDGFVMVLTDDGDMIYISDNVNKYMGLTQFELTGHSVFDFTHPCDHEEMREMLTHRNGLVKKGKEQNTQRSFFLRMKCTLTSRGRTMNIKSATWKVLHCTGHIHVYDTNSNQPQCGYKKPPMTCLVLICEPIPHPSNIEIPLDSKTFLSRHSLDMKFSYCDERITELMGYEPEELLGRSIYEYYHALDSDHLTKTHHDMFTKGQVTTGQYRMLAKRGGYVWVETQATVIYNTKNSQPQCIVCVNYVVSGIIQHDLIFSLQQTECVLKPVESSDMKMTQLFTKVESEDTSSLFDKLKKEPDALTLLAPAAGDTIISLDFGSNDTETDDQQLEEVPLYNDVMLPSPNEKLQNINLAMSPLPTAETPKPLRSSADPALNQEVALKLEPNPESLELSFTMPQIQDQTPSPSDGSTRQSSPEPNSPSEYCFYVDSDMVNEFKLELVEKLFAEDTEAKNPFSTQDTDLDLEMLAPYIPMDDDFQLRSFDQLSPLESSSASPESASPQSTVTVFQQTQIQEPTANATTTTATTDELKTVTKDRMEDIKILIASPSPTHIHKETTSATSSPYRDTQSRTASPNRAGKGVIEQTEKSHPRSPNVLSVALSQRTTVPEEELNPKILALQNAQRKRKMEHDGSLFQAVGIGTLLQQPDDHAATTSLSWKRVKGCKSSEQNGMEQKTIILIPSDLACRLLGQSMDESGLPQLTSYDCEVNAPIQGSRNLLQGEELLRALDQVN

c1ccc2cc3ccccc3cc2c1
not listed: [15] | [16] | [17]
inactive: all other assays above

CCCCCCCCCC
not listed: [17]
inactive: all other assays above

CCCCC(CC)C(=O)OCCOCCOCCOC(=O)C(CC)CCCC (stereo not drawn)
not listed: [15] | [16] | [17]
inactive: all other assays above

OCC(CO)(CO)CO
not listed: [15] | [16] | [17]
inactive: all other assays above

C[C@@H](Oc1ccc(CNC(=O)c2cccnc2Oc2ccc3c(c2)OCO3)c(F)c1)C(=O)O
active: [4] 25.8 µM
not listed: [2] | [16]
inactive: all other assays above
